Assay results: PubChem BioAssay
The source made the active and inactive calls.

Tests used:
[1] = binders of probe aFSTL3 on microarray, primary screen, stem cell growth factor project, biochemical, small-molecule microarray, fluorescence 635/667 (AID 1064); details: higher = more signal;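 also: measures binding of the biotinylated anti-FSTL3 antibody to printed compounds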
[2] = binders from COS7 lysate, DM2A8 probe, primary screen, torsin A project, cell lysate, small-molecule microarray, fluorescence 635/667 (AID 1065); details: higher = more signal, COS7 lysate expressing mutant human TOR1A
[3] = binders of probe aFGF2 on microarray, primary screen, stem cell growth factor project, biochemical, small-molecule microarray, fluorescence 635/667 (AID 1067); details: higher = more signal;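 also: measures binding of biotinylated aFGF2 protein to printed compounds on slides; z-score merges feature fluorescence and signal-to-noise across triplicate slides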
[4] = binders of probe aFGF10 on microarray, primary screen, stem cell growth factor project, biochemical, small-molecule microarray, fluorescence 635/667 (AID 1071); details: higher = more signal;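 also: score merges 667 nm spot intensity and signal to noise from triplicate slides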
[5] = molecular target: Neurogenic locus notch homolog protein 2 (Homo sapiens) (UniProt Q04721); assay: Notch2 binders on small-molecule microarrays, primary screen, biochemical, small-molecule microarray, 635 nm fluorescence, stem cell growth factors (AID 1073); details: Notch2 binding, higher = more signal
Sequence of Neurogenic locus notch homolog protein 2 (Homo sapiens) (Q04721 whole entry, looked up, canonical isoform): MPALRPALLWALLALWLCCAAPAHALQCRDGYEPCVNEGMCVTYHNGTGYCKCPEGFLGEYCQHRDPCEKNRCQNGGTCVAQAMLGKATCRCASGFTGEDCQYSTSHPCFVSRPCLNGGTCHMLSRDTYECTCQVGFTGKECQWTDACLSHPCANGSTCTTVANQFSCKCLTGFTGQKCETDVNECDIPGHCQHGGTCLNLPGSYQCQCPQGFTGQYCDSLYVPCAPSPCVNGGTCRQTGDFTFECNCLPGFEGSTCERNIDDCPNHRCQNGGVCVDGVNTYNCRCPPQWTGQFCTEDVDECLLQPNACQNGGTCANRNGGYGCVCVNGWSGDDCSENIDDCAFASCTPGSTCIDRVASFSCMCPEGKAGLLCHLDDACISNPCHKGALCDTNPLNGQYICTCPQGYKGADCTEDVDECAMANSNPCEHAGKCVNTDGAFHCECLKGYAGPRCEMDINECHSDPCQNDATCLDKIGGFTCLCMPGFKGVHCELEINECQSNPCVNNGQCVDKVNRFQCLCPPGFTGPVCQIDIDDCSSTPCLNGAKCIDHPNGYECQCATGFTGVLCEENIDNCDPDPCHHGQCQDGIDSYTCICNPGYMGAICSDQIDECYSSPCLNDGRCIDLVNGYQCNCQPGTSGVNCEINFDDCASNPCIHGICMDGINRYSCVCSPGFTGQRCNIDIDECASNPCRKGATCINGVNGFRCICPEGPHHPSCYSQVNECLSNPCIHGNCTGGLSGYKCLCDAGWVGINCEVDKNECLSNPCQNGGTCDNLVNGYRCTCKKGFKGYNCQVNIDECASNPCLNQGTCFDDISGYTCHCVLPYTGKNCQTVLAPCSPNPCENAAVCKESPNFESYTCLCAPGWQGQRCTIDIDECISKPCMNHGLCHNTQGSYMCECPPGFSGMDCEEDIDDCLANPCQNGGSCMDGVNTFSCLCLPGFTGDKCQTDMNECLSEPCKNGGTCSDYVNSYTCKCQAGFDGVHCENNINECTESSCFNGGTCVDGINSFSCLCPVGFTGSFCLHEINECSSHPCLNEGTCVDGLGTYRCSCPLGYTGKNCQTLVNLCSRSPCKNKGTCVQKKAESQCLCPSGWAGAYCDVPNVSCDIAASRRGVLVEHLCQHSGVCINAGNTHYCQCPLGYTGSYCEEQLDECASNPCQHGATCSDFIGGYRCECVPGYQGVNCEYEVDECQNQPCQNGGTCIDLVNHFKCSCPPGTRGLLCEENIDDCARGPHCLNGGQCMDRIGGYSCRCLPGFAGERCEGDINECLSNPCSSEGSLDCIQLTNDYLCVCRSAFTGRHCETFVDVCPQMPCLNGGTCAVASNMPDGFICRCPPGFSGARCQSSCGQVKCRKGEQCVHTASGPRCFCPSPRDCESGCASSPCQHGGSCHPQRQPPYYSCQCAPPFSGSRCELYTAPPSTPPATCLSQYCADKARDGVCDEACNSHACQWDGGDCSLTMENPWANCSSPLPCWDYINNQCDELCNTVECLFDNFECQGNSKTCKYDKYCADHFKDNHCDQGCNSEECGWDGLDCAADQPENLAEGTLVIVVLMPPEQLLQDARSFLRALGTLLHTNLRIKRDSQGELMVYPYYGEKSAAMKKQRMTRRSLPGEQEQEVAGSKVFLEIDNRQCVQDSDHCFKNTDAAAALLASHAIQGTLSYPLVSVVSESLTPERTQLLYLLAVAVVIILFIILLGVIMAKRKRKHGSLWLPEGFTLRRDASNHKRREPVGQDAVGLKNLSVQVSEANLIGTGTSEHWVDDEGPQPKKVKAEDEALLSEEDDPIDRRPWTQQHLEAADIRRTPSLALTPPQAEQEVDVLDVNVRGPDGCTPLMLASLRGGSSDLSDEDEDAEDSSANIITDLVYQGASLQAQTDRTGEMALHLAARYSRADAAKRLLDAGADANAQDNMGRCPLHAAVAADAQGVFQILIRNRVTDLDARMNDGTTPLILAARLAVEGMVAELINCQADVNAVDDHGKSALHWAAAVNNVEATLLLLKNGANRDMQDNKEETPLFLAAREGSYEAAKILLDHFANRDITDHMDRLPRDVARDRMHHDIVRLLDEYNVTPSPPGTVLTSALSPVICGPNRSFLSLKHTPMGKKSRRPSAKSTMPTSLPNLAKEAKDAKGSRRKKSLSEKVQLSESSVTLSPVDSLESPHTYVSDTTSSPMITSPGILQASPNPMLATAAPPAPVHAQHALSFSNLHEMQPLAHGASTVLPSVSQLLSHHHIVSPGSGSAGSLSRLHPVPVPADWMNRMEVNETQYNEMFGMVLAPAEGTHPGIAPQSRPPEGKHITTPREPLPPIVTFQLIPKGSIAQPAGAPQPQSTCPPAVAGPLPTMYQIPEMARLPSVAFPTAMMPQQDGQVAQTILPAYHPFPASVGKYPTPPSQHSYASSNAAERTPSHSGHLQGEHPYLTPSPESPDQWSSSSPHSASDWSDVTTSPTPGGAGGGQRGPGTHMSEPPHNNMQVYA

[6] = molecular target: Pro-neuregulin-1, membrane-bound isoform (Homo sapiens) (UniProt Q02297); assay: NRG1 binders on small-molecule microarrays, primary screen, psychiatric disease protein project, biochemical, small-molecule microarray, fluorescence 635/667 (AID 1075); details: NRG1 binding, 635 nm fluorescence, higher = more signal;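 also: score combines 667 nm spot fluorescence with signal to noise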
[7] = system: Neuregulin-1 EGF-like domain; assay: binders of neuregulin-1 EGF-like domain, primary screen, biochemical, small-molecule microarray, 635 nm fluorescence (AID 1081); details: small-molecule microarray binding, higher = more signal;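 also: binding of the protein to compounds printed on small-molecule microarray slides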
[8] = FRG1 promoter luciferase signal modulators, primary screen, FRG1 inhibition for FSHD, cell-based, C2C12 myotubes, firefly/Renilla luciferase, luminescence (AID 1084); details: higher = more signal, called active from +8 up or from −8 down
[9] = binders of probe aFST on microarray, primary screen, stem cell growth factor project, biochemical, small-molecule microarray, fluorescence 635/667 (AID 1086); details: higher = more signal;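 also: score merges 667 nm fluorescence with signal-to-noise of each printed compound spot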
[10] = binders of probe aHhip on microarray, primary screen, stem cell growth factor project, biochemical, small-molecule microarray, fluorescence 635/667 (AID 1087); details: higher = more signal;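 also: score merges spot fluorescence at 667nm with spot signal to noise ratio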
[11] = system: PRMT1 (protein arginine N-methyltransferase 1); assay: PRMT1 binders on small-molecule microarrays, primary screen, biochemical, small-molecule microarray, 635 nm fluorescence (AID 1088); details: small-molecule microarray binding, higher = more signal;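 also: binding of Prmt1 protein to compounds spotted on small-molecule microarray slides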
[12] = yeast growth modulation, basal conditions, primary screen, YJM789 clinical isolate, OD600, 24 h (AID 1089);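 also: growth of clinical yeast isolate S. cerevisiae YJM 789 seeded 1000 cells per well; test concentration not given here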; details: S. cerevisiae YJM789 growth, higher = more signal, called active from +8 up or from −8 down
[13] = fission yeast growth modulation, primary screen, strain 972, OD600, 24 h, no modulator (AID 1090);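 also: basal condition with compound alone and no growth modifier present; test concentration not given here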; details: S. pombe 972 growth, higher = more signal, called active from +8 up or from −8 down
[14] = S. cerevisiae growth modulation with rapamycin, primary screen, strain BY4716, OD600, 96 h (AID 1091); details: higher = more signal, called active from +8 up or from −8 down; also: test concentration not given here
[15] = molecular target: Torsin-1A-interacting protein 2 (Homo sapiens) (UniProt Q8NFQ8); assay: LULL1 binders on small-molecule microarray, primary screen, cell lysate, human LULL1 lysate, 635/667 nm fluorescence (AID 1092); details: hLULL1 lysate binding, 635 nm fluorescence, higher = more signal;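 also: probe is lysate of COS7 cells overexpressing human LULL1; score merges per-feature 667 nm fluorescence with signal-to-noise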
[16] = E. coli growth modulation, two-sided OD650, primary screen, E. coli filamentation project, strain DRC41, 24 h (AID 1093); details: OD650, 24 h, higher = more signal, called active from +8 up or from −8 down;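 also: MC1000 strain lacking acrAB efflux and sulA so SOS filamentation is blocked; test concentration not given here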
[17] = small-molecule microarray binders of probe aLefty2, primary screen, biochemical, biotinylated probe, 635/667 nm fluorescence (AID 1094); details: higher = more signal;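 also: score merges spot fluorescence near 667 nm with spot signal-to-noise ratio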
[18] = system: Noggin (protein binding on small-molecule microarray); assay: Noggin binders on small-molecule microarray, primary screen, biochemical, 635/667 nm fluorescence (AID 1095); details: 635 nm fluorescence, higher = more signal;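 also: score merges 667 nm feature fluorescence with signal to noise over triplicate slides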
[19] = molecular target: Neurogenic locus notch homolog protein 3 (Homo sapiens) (UniProt Q9UM47); assay: NOTCH3 binders on small-molecule microarray, primary screen, biochemical, 635/667 nm fluorescence (AID 1096); details: NOTCH3 binding, 635 nm fluorescence, higher = more signal
Sequence of Neurogenic locus notch homolog protein 3 (Homo sapiens) (Q9UM47 whole entry, looked up): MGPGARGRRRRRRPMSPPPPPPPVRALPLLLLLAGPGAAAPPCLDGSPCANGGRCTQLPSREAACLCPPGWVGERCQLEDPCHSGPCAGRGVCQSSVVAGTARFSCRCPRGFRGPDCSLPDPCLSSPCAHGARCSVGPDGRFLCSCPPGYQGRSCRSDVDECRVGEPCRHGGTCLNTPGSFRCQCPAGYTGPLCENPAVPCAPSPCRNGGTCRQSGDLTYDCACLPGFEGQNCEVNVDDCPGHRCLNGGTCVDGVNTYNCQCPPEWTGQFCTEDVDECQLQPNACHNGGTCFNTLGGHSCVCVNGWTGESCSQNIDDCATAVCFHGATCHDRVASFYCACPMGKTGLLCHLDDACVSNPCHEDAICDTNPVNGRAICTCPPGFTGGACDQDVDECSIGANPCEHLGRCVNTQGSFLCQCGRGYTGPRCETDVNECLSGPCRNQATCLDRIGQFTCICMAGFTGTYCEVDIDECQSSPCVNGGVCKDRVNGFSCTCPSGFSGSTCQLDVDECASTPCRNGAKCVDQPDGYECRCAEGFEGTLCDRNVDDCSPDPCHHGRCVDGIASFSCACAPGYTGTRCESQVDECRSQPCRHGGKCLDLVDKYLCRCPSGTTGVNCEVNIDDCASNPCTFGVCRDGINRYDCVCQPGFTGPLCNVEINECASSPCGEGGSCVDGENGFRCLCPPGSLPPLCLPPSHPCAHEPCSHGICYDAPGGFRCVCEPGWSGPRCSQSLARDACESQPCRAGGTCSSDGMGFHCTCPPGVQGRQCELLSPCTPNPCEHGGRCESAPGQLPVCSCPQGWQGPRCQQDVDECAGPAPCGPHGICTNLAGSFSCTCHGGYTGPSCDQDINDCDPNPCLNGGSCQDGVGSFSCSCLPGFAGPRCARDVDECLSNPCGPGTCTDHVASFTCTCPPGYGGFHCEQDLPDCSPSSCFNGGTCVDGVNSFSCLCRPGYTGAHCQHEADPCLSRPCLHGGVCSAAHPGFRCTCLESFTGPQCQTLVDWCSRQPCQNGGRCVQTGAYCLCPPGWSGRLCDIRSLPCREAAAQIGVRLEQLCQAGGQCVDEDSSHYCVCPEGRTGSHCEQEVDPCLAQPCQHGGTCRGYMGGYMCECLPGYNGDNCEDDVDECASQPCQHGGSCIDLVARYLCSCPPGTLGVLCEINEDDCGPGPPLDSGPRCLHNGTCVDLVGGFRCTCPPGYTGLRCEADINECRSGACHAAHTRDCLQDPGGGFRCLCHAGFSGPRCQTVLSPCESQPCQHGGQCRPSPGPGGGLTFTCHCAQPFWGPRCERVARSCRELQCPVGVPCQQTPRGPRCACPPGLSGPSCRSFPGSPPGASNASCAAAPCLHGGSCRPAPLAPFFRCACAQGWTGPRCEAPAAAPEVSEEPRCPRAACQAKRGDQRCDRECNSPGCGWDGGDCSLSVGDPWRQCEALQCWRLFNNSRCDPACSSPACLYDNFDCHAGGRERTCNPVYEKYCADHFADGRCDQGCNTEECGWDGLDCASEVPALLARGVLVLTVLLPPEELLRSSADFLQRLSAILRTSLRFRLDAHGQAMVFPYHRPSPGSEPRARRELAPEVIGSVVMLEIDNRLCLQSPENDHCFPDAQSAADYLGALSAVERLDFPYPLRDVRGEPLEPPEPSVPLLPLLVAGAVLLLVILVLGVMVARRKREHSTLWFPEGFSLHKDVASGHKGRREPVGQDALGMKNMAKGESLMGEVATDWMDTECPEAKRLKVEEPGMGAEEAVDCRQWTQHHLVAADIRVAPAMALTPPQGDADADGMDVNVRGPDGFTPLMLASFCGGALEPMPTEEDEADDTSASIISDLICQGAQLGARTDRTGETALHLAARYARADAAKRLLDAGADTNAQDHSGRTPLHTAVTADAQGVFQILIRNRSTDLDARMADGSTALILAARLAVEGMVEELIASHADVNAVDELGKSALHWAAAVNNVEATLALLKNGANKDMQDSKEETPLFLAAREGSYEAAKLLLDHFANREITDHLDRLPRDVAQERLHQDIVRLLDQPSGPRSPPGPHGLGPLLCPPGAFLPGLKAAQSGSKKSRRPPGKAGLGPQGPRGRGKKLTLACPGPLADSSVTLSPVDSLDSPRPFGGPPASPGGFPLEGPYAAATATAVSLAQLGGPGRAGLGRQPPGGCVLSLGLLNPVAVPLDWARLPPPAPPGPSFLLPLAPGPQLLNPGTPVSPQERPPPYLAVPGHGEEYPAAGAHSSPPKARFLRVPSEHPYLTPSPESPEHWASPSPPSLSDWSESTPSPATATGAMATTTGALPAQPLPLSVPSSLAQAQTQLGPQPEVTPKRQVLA

[20] = small-molecule microarray binders of probe aEGFR, primary screen, biochemical, biotinylated probe, 635/667 nm fluorescence (AID 1097); details: higher = more signal;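 also: probe is a biotinylated anti-EGFR antibody binding compounds printed on slides; score combines fluorescence near 667 nm and signal to noise of each spot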

| Compound | composite z-score [1] | composite z-score [2] | composite z-score [3] | composite z-score [4] | composite z-score [5] | composite z-score [6] | composite z-score [7] | z-score [8] | composite z-score [9] | composite z-score [10] | composite z-score [11] | z-score [12] | z-score [13] | z-score [14] | composite z-score [15] | z-score [16] | composite z-score [17] | composite z-score [18] | composite z-score [19] | composite z-score [20] |
| --- | --- | --- | --- | --- | --- | --- | --- | --- | --- | --- | --- | --- | --- | --- | --- | --- | --- | --- | --- | --- |
| O=C(CS)NCCCCCCNC(=O)[C@H]1C[C@H]2C(=O)N3CCC[C@H]3C(=O)N2[C@H]1c1cccc(OCCO)c1 | 0.255 | 0.7 | -0.0802 | 0.635 | 0.698 | 1.23 | 1.4 | 0.865 (inactive) | 0.189 | 0.235 | 1.5 | -0.319 (inactive) | -0.26 (inactive) | 0.0927 (inactive) | 3.05 | -0.983 (inactive) | 0.105 | 0.858 | 1.1 | 0.0219 |
| COC(=O)[C@@]1(Cc2ccc(OC)cc2)[C@H]2c3cc(C(=O)N(C)C)n(Cc4c(OC)[nH]cc(C)c4=O)c3C[C@H]2CN1C(=O)c1ccccc1 | 0.522 | 0.0954 | -0.102 | 0.289 | 1.49 | 1.92 | 1.08 | -1.04 (inactive) | 0.927 | -0.444 | -0.386 | -1.88 (inactive) | 0.349 (inactive) | -0.464 (inactive) | 3.62 | -0.252 (inactive) | -0.0404 | -0.0598 | 0.145 | 0.487 |
| O=C1C2C=CC(C(O)c3cccs3)N(Nc3ccccc3F)C2C(=O)N1c1ccccc1 (stereo not given) | -0.111 | 0.28 | -0.0951 | 0.711 | 0.92 | 1.07 | 1.17 | 0.69 (inactive) | 0.267 | -0.196 | -0.441 | -0.471 (inactive) | 0.915 (inactive) | -0.867 (inactive) | 3.17 | 0.153 (inactive) | 0.0166 | -0.226 | 0.476 | -0.11 |
| O=C(CS)NCCCCCCNC(=O)[C@H]1C[C@H]2C(=O)NCC(=O)N2[C@H]1c1ccc(O)cc1 | 0.249 | -0.465 | -0.137 | 0.263 | -0.355 | 1.22 | 1.32 | -0.348 (inactive) | -0.346 | 0.0201 | 0.16 | -0.408 (inactive) | 0.0177 (inactive) | 0.505 (inactive) | 1.46 | -0.449 (inactive) | -0.0903 | 0.384 | 0.0288 | -0.136 |
| CC(C)C(=C=CC[C@H](O)c1ccccc1OCCO)C[C@H](O)c1ccccn1 | -0.102 | 1.51 | -0.125 | 0.486 | 0.695 | 1.66 | 1.36 | -1.68 (inactive) | 0.164 | -0.201 | 0.813 | 0.241 (inactive) | -0.709 (inactive) | -0.365 (inactive) | 2.27 | 0.662 (inactive) | 0.0374 | 0.247 | 0.719 | 0.151 |
| CC(C)(C)OC(=O)CC[C@@]1(C(=O)NCCN2CCOCC2)N=C(c2ccc(OCCCO)cc2)O[C@@H]1c1ccccc1 | 1.11 | 1.4 | 0.0189 | 0.262 | 1.28 | 1.75 | 1.2 | 0.951 (inactive) | 0.972 | 0.167 | 1.57 | -0.444 (inactive) | 0.0418 (inactive) | -0.552 (inactive) | 3.1 | 1.03 (inactive) | 0.37 | 0.755 | 0.807 | 0.285 |
| CC(C)CNC(=O)[C@@H]1c2ccccc2C(=O)N(Cc2cc(C(F)(F)F)cc(C(F)(F)F)c2)[C@H]1c1ccc(CO)cc1 | 0.491 | -0.249 | 0.071 | -0.365 | -0.744 | -0.27 | 0.401 | 0.53 (inactive) | 0.0438 | 0.224 | 0.457 | 0.976 (inactive) | -0.989 (inactive) | -0.706 (inactive) | 0.557 | -0.381 (inactive) | 0.104 | -0.96 | -0.977 | -0.0682 |
| CC(=O)NCCCC[C@@H]1NC(=O)[C@H]2C[C@@H](C(=O)NCCCCCC[N+](C)(C)C)[C@@H](c3cccc(OCCO)c3)N2C1=O | -0.374 | 0.645 | -0.0894 | 0.245 | 0.117 | 1.5 | 1.42 | 5.18 (inactive) | -0.0568 | -0.201 | 1.53 | -0.752 (inactive) | 0.0936 (inactive) | -0.425 (inactive) | 2.98 | 1.23 (inactive) | -0.16 | 1.19 | 0.97 | -0.0967 |
| C=C(COC)C(=O)CC[C@H](OC(C)=O)c1cccc(OCCO)c1 | -0.0206 | 1.66 | -0.0767 | 0.553 | -0.844 | -0.13 | -0.208 | 0.39 (inactive) | -0.392 | -0.291 | 0.591 | 0.513 (inactive) | -1.34 (inactive) | -0.0523 (inactive) | 0.118 | 0.896 (inactive) | -0.158 | 1.03 | -0.902 | -0.263 |
| C=C(C(=O)CC[C@H](OC(C)=O)c1ccc(OCCO)cc1)C(C)C | -0.398 | 0.194 | -0.134 | 0.991 | 1.49 | 0.0987 | -0.108 | -2.5 (inactive) | 0.0745 | 0.174 | 1.19 | -24.6 (active) | -20.5 (active) | -4.29 (inactive) | 0.739 | 2.11 (inactive) | -0.212 | 1.22 | 0.801 | -0.156 |
